Results filed as inconclusive are left out. Activity calls are given as the source filed them. Rule for the calls: active = hit-call score of the fitted dose curve at least 0.9, where 1 is the maximum; inconclusive = response in the unintended direction; inactive = score below 0.9.

These results are taken from PubChem BioAssay (EPA / NIEHS).

mouse Estrogen Receptor alpha (Era), Esr1 (gene 13982), sequence (P19785 whole entry, looked up): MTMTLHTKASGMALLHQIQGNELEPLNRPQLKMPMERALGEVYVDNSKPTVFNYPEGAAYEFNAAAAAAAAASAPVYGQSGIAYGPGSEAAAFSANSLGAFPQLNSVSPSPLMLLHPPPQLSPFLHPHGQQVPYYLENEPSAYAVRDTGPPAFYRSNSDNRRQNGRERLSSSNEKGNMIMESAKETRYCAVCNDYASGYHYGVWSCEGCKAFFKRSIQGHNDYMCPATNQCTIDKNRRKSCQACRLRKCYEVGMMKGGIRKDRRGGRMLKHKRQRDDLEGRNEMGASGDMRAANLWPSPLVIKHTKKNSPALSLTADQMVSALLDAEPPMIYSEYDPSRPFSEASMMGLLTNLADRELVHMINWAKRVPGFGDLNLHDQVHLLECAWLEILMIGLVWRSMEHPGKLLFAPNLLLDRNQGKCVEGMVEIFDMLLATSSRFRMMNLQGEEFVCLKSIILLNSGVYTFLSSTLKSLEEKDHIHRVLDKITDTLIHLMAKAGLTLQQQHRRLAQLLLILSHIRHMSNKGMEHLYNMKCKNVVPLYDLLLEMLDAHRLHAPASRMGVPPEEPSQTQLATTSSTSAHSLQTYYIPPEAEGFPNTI

The target in one experiment is human Norepinephrine Transporter (NET), SLC6A2 (gene 6530) (UniProt P23975). The experiment is described as follows: NVS_TR_hNET: NovaScreen (NVS) Transporter Assay for human Norepinephrine Transporter (NET) (AID 2283377).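 For AC50: displacement of radioligand from human NET seen as loss of scintillation signal.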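 Note: cell-free membrane protein extracted from CHO cells expressing human NET.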 In a few lines: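 In this cell-free binding screen, chemicals at 25 uM (duplicate) compete with a radioligand for CHO-derived human NET over 1 hour, with filter-based radiodetection.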
human Norepinephrine Transporter (NET), SLC6A2 (gene 6530), sequence (P23975 whole entry, looked up): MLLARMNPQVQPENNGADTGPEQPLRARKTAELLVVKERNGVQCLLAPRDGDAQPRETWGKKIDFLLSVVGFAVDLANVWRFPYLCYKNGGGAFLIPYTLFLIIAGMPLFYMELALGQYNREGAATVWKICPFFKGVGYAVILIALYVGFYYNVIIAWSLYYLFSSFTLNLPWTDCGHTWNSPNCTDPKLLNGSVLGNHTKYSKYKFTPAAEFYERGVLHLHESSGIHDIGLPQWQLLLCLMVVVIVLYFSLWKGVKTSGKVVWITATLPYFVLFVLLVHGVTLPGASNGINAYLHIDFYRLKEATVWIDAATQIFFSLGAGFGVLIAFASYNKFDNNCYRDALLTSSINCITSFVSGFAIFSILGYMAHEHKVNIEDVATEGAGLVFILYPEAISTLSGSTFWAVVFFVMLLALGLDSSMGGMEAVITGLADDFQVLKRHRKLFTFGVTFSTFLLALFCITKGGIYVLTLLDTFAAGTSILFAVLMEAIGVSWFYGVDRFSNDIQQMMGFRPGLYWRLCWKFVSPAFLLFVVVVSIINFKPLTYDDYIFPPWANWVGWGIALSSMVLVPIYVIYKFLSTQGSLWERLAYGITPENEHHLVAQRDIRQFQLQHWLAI
Regarding `Nc1cc([N+](=O)[O-])ccc1Cl`, the outcome was inactive.
The term AC50 denotes the concentration at which the activity in the assay is half-maximal. In the case of `CCn1c2ccccc2c2cc(N)ccc21`, the AC50 was 12.3 µM (active).
On to `COc1cc2ncnc(Nc3cccc(Cl)c3)c2cc1OC`, for which the half-maximal activity concentration (AC50) was 1.77 µM (active).

For the next experiment, the target named is mouse Estrogen Receptor alpha (Era), Esr1 (gene 13982) (UniProt P19785). In words: NVS_NR_mERa: NovaScreen (NVS) Nuclear Receptor Binding Assay for mouse Estrogen Receptor alpha (Era) (AID 2283378).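 Note: hit means loss of bound radioligand signal relative to DMSO.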 The essentials:
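Test chemicals competed against a specific radioligand for binding to cell-free mouse Era. Duplicate wells at 25 uM were read 18 hours later by filter-based radiodetection, with loss of signal against DMSO scored as activity.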
With `c1cc(C(c2ccc(OCC3CO3)cc2)c2ccc(OCC3CO3)cc2)ccc1OCC1CO1` (centres undefined), the outcome was inactive.
For `COC(=O)C1=C(C)NC(C)=C(C(=O)OCCN(C)Cc2ccccc2)C1c1cccc([N+](=O)[O-])c1` (centres undefined), the compound was classed as inactive.
Regarding `Clc1ccc2c(c1)C(N1CCNCC1)=Nc1ccccc1O2`, the outcome was inactive.
The same measure, in the same setting: to `CCCc1c(OCCCOc2ccc(OCC(=O)O)cc2)ccc(C(C)=O)c1O` belongs “inactive”; to `Cc1cc(C2(c3cc(C)c(O)cc3C)OS(=O)(=O)c3ccccc32)c(C)cc1O`, “inactive”; to `O=C(O)CCSCCC(=O)O`, “inactive”.
